Results on 21 molecules are retold here after PubChem BioAssay AID2284382 (EPA ToxCast).

By AC50 is commonly meant the midpoint of the concentration-response curve, whichever way the signal moves.

Results filed as inconclusive are left out. Calls of active or inactive are those of the source. Rule for the calls: active = hit-call score of the fitted dose curve at least 0.9, where 1 is the maximum; inconclusive = response in the unintended direction; inactive = score below 0.9.

The experiment is described as follows: CCTE_Mundy_HCI_iCellGABA_NOG_NeuriteLength: CCTE's Neurite Outgrowth Assay in iCellGABA cells for Neurite Length, Mundy Lab. How it is done:
CCTE_Mundy_HCI_iCellGABA_NOG is a multiplexed, cell-based-readout assay that uses iCell GABANeurons from FUJIFILM Cellular Dynamics, Inc. (FCDI), human GABAergic enriched neurons derived from induced pluripotent stem (iPS) cells, with measurements taken at 50.33 hours after chemical dosing in a microplate: 96-well plate.CCTE_Mundy_HCI_iCellGABA_NOG_NeuriteLength is one of four components of the CCTE_Mundy_HCI_iCellGABA_NOG assay. It measures neurite outgrowth related to neurite length using High Content Imaging of fluorescently labelled markers.Data from the assay component CCTE_Mundy_HCI_iCellGABA_NOG_NeuriteLength was analyzed at the endpoint CCTE_Mundy_HCI_iCellGABA_NOG_NeuriteLength in the positive analysis fitting direction relative to DMSO as the negative control and baseline of activity. Using a type of morphology reporter, loss-of-signal activity can be used to understand developmental effects.
Exposure starts 2 hours post-plating by adding 10 ul of the working solution to 90 ul of media in the wells for a 1/10 dilution. Forty-eight hours after chemical treatment cells are fixed by direct addition of 100 ul of warm (37C) Dulbecco's phosphate buffered saline (DPBS) fixative solution containing 8% paraformaldehyde, 8% sucrose, and 0.1% of 3 mg/ml Hoechst 33342 into each well. Primary antibodies are prepared by dilution in Immunocytochemical Staining Buffer (ISB), 10X Dulbecco's PBS, 0.1% Saponin, 5% Bovine Serum Albumin, 0.5% NaN3 (Sodium Azide) and betaIII-tubulin (rabbit anti-betaIII-tubulin, 1:800) followed by Alexa Fluor-488 secondary (1:500) to label neuronal cell bodies and neurites. A Cellomics ArrayScan VTi HCS Reader is used for automated image acquisition and analysis of neurite outgrowth.
In the case of `CCCSP(=O)(OCC)SCCC`, the molecule was classed as inactive.

On to `CCOP(=S)(OCC)Oc1ccc2c(C)c(Cl)c(=O)oc2c1`, for which the AC50 was 58 µM (active).

Turning to `CCCSP(=O)(OCC)Oc1ccc(Br)cc1Cl` (stereo unspecified), the outcome was inactive.

Take `CCOP(=S)(Oc1cnc(C(C)(C)C)nc1)OC(C)C` (stereo unspecified): the call was inactive.

Turning to `COP(=O)(OC)C(O)C(Cl)(Cl)Cl` (stereo unspecified), the AC50 was 50 µM (active).

For `CCOC(=O)CC(SP(=S)(OC)OC)C(=O)OCC` (stereo unspecified), the AC50 is 78.6 µM (active).

Regarding `CNC(=O)CSP(=S)(OC)OC`, the outcome was inactive.

Take `COP(=O)(OC)O/C(C)=C/C(=O)N(C)C`: the outcome was inactive.

As to `CCOP(=S)(OCC)SCSCC`, the outcome was inactive.

`COP(=O)(OC)O/C(=C\Cl)c1cc(Cl)c(Cl)cc1Cl`: the AC50 was 60.7 µM (active).

`COP(=O)(OC)OC=C(Cl)Cl`: the result was inactive.

For the molecule `CCOC(=O)CC(SP(=O)(OC)OC)C(=O)OCC` (stereo unspecified), the molecule was called inactive.

On to `COP(=S)(OC)SCN1C(=O)c2ccccc2C1=O`, for which the AC50 was 67.2 µM (active).

Regarding `CCOP(=S)(OCC)Oc1nc(Cl)c(Cl)cc1Cl`, the AC50 was 24.3 µM (active).

Take `CCOP(=O)(SC(C)CC)N1CCSC1=O` (stereo unspecified): the outcome was inactive.

With `CNC(=O)CSP(=O)(OC)OC`, the molecule was called inactive.

Regarding `CCOP(=S)(OCC)OC(Cl)C(Cl)(Cl)Cl` (stereo unspecified), the AC50 was 29.9 µM (active).

With `COP(=O)(OC)OC(Br)C(Cl)(Cl)Br` (stereo unspecified), the AC50 was 11.6 µM (active).

As for `CCOP(=S)(OCC)SCSC(C)(C)C`, the result was inactive.

For `CCN(CC)c1nc(C)cc(OP(=S)(OC)OC)n1`, the AC50 is 78.8 µM (active).

Regarding `CCCCSP(=O)(SCCCC)SCCCC`, the call was inactive.
